Common to all, as to conditions: compound concentration in added solution (µM; 5 µl added to 20 µl cells): 10; 18 h
Experiment [1] concerns A431. Put plainly: LBPA endosome anti-LBPA integrated intensity (sum per cell), Z-score; higher = more LBPA staining. Summed up:
(§1)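 Each value is a Z-score normalised in AcuityXpress from per-cell integrated LBPA or filipin intensity, taken over the whole cell or within LBPA endosomes. Duplicate 384-well imaging plates held 5 µl of 10 µM compound solution, onto which 3,500 HeLa MZ or A431 cells in 20 µl were seeded per well. After 18 h the cells were fixed in 4% PFA, stained with 6C4 anti-LBPA antibody, filipin, propidium iodide and CellTracker green, imaged four times per well at 20× and segmented in MetaXpress.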

Experiment [2] relates to HeLa MZ. The description is as above. An outline of the steps:
as §1

For experiment [3], the system named is A431. Put plainly: whole-cell filipin (free cholesterol) integrated intensity, Z-score; higher = more cholesterol staining. An outline of the steps:
as §1

Experiment [4] has as its system HeLa MZ. The description is as above. Summed up: as §1
The test system of experiment [5] is A431. Put plainly: filipin (cholesterol) integrated intensity within LBPA endosomes, Z-score; higher = more cholesterol in LBPA endosomes. Summed up: as §1
In experiment [6] the test system is HeLa MZ. Described as above. Summed up: as §1

Counter-ions that a name gives are not always drawn.

On to `O=C1CC2(CCCC2)CC(=O)N1CCCCN1CCN(c2ncccn2)CC1` [Buspirone hydrochloride], for which the results for the “LBPA endosome anti-LBPA integrated intensity (z-score)” value in the experiment on A431 [1] and with HeLa MZ [2] were -0.302 and -0.586, respectively. The figures for the “whole-cell filipin (z-score)” value in the experiment on A431 [3] and in the experiment with HeLa MZ [4] were 0.536 and 0.427, respectively. The “filipin (z-score)” value in the experiment on A431 [5] is -0.00788; in the experiment with HeLa MZ [6] it was 0.293.
For the molecule `NC(=O)N1c2ccccc2CC(=O)c2ccccc21` [Oxcarbazepine], the “LBPA endosome anti-LBPA integrated intensity (z-score)” value was -0.669 in the experiment on A431 [1] and -1.06 in the experiment on HeLa MZ [2]. Besides, the “whole-cell filipin (z-score)” value with A431 [3] is -0.767; in the experiment with HeLa MZ [4], -1.13. Besides, the “filipin (z-score)” value is -0.582 with A431 [5] and -0.729 with HeLa MZ [6].
Take `CN(C)[C@@H]1C(O)=C(C(N)=O)C(=O)[C@@]2(O)C(O)=C3C(=O)c4c(O)cccc4[C@@](C)(O)[C@H]3[C@H](O)[C@@H]12` [Oxytetracycline dihydrate]: the entries for the “LBPA endosome anti-LBPA integrated intensity (z-score)” value with A431 [1] and with HeLa MZ [2] were -0.525 and -0.93, respectively. Also, the “whole-cell filipin (z-score)” value in the experiment with A431 [3] is -0.872; in the experiment with HeLa MZ [4] it was -0.703. Further, the “filipin (z-score)” value is -0.537 with A431 [5] and -0.753 in the experiment on HeLa MZ [6].
Consider `C[C@H]1[C@H](NC(=O)/C(=N\OC(C)(C)C(=O)O)c2csc(N)n2)C(=O)N1S(=O)(=O)O` [Aztreonam], for which the “LBPA endosome anti-LBPA integrated intensity (z-score)” value with A431 [1] is -0.461; with HeLa MZ [2], -0.629. The “whole-cell filipin (z-score)” value is -0.642 in the experiment on A431 [3] and -0.428 in the experiment with HeLa MZ [4]. The “filipin (z-score)” value in the experiment on A431 [5] was -0.521; in the experiment on HeLa MZ [6], -0.607.
Consider `Cc1cc(-n2c(=O)[nH]c(=O)n(C)c2=O)ccc1Oc1ccc(SC(F)(F)F)cc1` [Toltrazuril], for which the entries for the “LBPA endosome anti-LBPA integrated intensity (z-score)” value in the experiment on A431 [1] and in the experiment with HeLa MZ [2] were -0.328 and 0.612, respectively. For the same molecule, the “whole-cell filipin (z-score)” value is -0.109 in the experiment on A431 [3] and 0.0439 in the experiment with HeLa MZ [4]. For the same molecule, the “filipin (z-score)” value with A431 [5] is -0.337; in the experiment on HeLa MZ [6], -0.457.
On to `CN(C)CCCO[C@@H]1[C@H]2OC(C)(C)O[C@H]2O[C@@H]1[C@H](O)CO` [Amiprilose hydrochloride], for which the “LBPA endosome anti-LBPA integrated intensity (z-score)” value was -0.365 with A431 [1] and -0.384 in the experiment with HeLa MZ [2]. Also, the “whole-cell filipin (z-score)” value in the experiment on A431 [3] is -0.0258; with HeLa MZ [4], -0.369. In addition, the “filipin (z-score)” value in the experiment with A431 [5] was -0.415; in the experiment with HeLa MZ [6] it was -0.492.
Consider `CC(C)(C)NCC(O)c1cc(O)cc(O)c1` (configuration not stated) [Terbutaline hemisulfate], for which the entries for the “LBPA endosome anti-LBPA integrated intensity (z-score)” value in the experiment with A431 [1] and with HeLa MZ [2] were -0.651 and -1.35, respectively. The “whole-cell filipin (z-score)” value was -0.395 in the experiment on A431 [3] and -0.481 in the experiment with HeLa MZ [4]. Besides, the “filipin (z-score)” value was -0.593 in the experiment with A431 [5] and -0.644 with HeLa MZ [6].
Regarding `NC1CCN(c2nc3c(cc2F)c(=O)c(C(=O)O)cn3-c2ccc(F)cc2F)C1` (configuration not stated) [Tosufloxacin hydrochloride], the entries for the “LBPA endosome anti-LBPA integrated intensity (z-score)” value in the experiment on A431 [1] and in the experiment with HeLa MZ [2] were -0.551 and -1.59, respectively. Also, the “whole-cell filipin (z-score)” value in the experiment with A431 [3] was -0.466; in the experiment with HeLa MZ [4], -1.51. Besides, the “filipin (z-score)” value with A431 [5] was -0.679; in the experiment on HeLa MZ [6], -0.966.
Regarding `CN(C)CCOc1ccc(/C(=C(/CCCl)c2ccccc2)c2ccccc2)cc1` [Toremifene], the “LBPA endosome anti-LBPA integrated intensity (z-score)” value in the experiment with A431 [1] was found to be 2.64; with HeLa MZ [2], 0.267. The “whole-cell filipin (z-score)” value with A431 [3] amounted to 2.3; with HeLa MZ [4] it was 1.93. The results for the “filipin (z-score)” value in the experiment on A431 [5] and in the experiment on HeLa MZ [6] were 2.35 and 3.94, respectively.
`CCCCC(C)(O)C/C=C/[C@H]1[C@H](O)CC(=O)[C@@H]1CCCCCCC(=O)OC` (mixture of isomers) [Misoprostol]: the “LBPA endosome anti-LBPA integrated intensity (z-score)” value in the experiment with A431 [1] is -0.446; in the experiment with HeLa MZ [2], -0.811. Further, the “whole-cell filipin (z-score)” value in the experiment with A431 [3] is 0.395; in the experiment on HeLa MZ [4], -0.741. Further, the entries for the “filipin (z-score)” value with A431 [5] and with HeLa MZ [6] were -0.436 and -0.608, respectively.
For `CC1(C)O[C@@H]2C[C@H]3[C@@H]4C[C@H](F)C5=CC(=O)CC[C@]5(C)[C@H]4[C@@H](O)C[C@]3(C)[C@]2(C(=O)CO)O1` [Flurandrenolide], the “LBPA endosome anti-LBPA integrated intensity (z-score)” value is -0.226 in the experiment with A431 [1] and -0.763 with HeLa MZ [2]. Also, the “whole-cell filipin (z-score)” value with A431 [3] is -0.173; in the experiment with HeLa MZ [4] it was 0.429. Moreover, the “filipin (z-score)” value with A431 [5] was -0.236; with HeLa MZ [6], -0.297.
`Cc1cc(=O)n(-c2ccccc2)n1C` [Antipyrine]: the results for the “LBPA endosome anti-LBPA integrated intensity (z-score)” value in the experiment on A431 [1] and in the experiment with HeLa MZ [2] were -0.333 and -0.475, respectively. Further, the entries for the “whole-cell filipin (z-score)” value in the experiment on A431 [3] and with HeLa MZ [4] were -0.316 and -0.0627, respectively. The “filipin (z-score)” value was -0.425 in the experiment on A431 [5] and -0.342 in the experiment with HeLa MZ [6].

(Values after the supplement of paper PMC6607015.)
